Source: PubChem BioAssay
Compounds with a hit are over-represented: about 19% of the library has one in this group of screens.
DT40 TDP1 CPT – growth inhibition of DT40 Tdp1-/-;hTDP1 cells with camptothecin (screen for TDP1 inhibitors); chicken DT40 Tdp1-/-;hTDP1 cells + 20 nM CPT, ATP luminescence, 48 h; Potency, µM (top dose mostly 46.2 µM), actives largely listed as inhibitors; actives 12% (n = 420,000); AID 686979; also: nearly all actives have a fitted effect of over 55% in size
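Cell growth measured by CellTiter-Glo luminescence after a minimum 48 h, 37 C compound exposure with 20 nM CPT in Tdp1-knockout DT40 cells stably expressing hTDP1, seeded 400/well; qHTS titration format.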
IL1B secr inh – inflammasome signaling inhibition, IL-1 beta readout. THP-1 LPS/ATP IL-1B secretion, AlphaLISA, 16 h; active compounds read low. activity change, % at 57.5 µM. actives 4.7% (n = 360,000). AID 743279; in the data active = activity change below about -50%; inconclusive = mostly about -30% to -49%
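Secreted IL-1B measured by AlphaLISA bead assay after 16 h compound exposure of THP-1 cells; compounds (final up to 57.5 uM) added 1 h before LPS (250 ng/mL) and ATP (1.25 mM) stimulation; lower signal means less secretion.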
HT1080NT lethal – kills 2HG-producing HT-1080-NT fibrosarcoma cells | AID 686970 | HT-1080-NT fibrosarcoma viability, CellTiter-Glo ATP luminescence, 48 h | Potency, µM (titrated, usually from 46.1 µM), usual class: cytotoxic | actives 1.6% (n = 360,000);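 also: NT is the 2HG producing partner of a matched IDH1 knockdown line; nearly all actives have a fitted effect of over 55% in size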
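HT-1080-NT; 750 cells/well; 5% FBS RPMI; 48 h compound, 37 degrees C; CellTiter-Glo luminescence; curve fitting and curve-class assignment.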
DT40 TDP1 no CPT – qHTS for Inhibitors of human tyrosyl-DNA phosphodiesterase 1 (TDP1): qHTS in cells in absence of CPT; AID 686978, 2013; actives 15% (n = 420,000); Potency, µM (titrated, usually from 46.2 µM), most hits filed as inhibitors; DT40 Tdp1-/- hTDP1 cells, no CPT, ATP luminescence, 48 h; also: nearly all actives have a fitted effect of over 55% in size
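Readout: luminescence from CellTiter-Glo after 30 min in the dark at RT. Cells: DT40 Tdp1-/- with stable hTDP1, 400/well. Exposure: compounds alone, ≥48 hr, 37 °C.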
HT1080 IDH1KD tx – kills HT-1080 cells with IDH1 knockdown | HT-1080 IDH1 knockdown viability, ATP luminescence, 48 h | Potency, µM (top dose mostly 46.1 µM), hits mostly cytotoxic | actives 2% (n = 360,000)
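HT-1080-IDH1KD cells (IDH1 knocked down), 750/well in RPMI with 5% FBS, treated with compound 48 h at 37 degrees C. Viability by CellTiter-Glo luminescence, normalised to DMSO and no-cell wells; concentration-response curves classed.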
A number is an active result; n = inactive; u = inconclusive; x = no result shown; [ ] = dose if it differs, or a comment. Unless noted, calls follow the shape of the dose curve; as a rule, active = well fitted curve in the direction sought with a large enough effect; inconclusive = small, poorly fitted or top-dose-only effect, or another doubt; inactive = no such curve, though single readings can be large; an effect the other way counts as inactive or inconclusive.

SMILES	DT40 TDP1 CPT	IL1B secr inh	HT1080NT lethal	DT40 TDP1 no CPT	HT1080 IDH1KD tx
COc1cc(/C=C/C(=O)O[C@H]2CC[C@]34C[C@]35CC[C@]3(C)[C@@H]([C@H](C)CCC=C(C)C)CC[C@@]3(C)[C@@H]5CC[C@H]4C2(C)C)ccc1O	n	x	x	n	x
CCCCn1c(CN(C)Cc2ccccc2)nc2c1c(=O)n(C)c(=O)n2C	6.5µM	n	n	4.1µM	n
Cc1cccc(-c2ccc3c(c2)C2CC3CCN2Cc2ccc3c(c2)OCO3)c1 (stereo unspecified)	u	n	n	u	u
CN1/C(=C\C(=O)COC(=O)c2nccnc2N)C(C)(C)c2ccccc21	u	n	n	u	n
Nc1nc2ccccc2n1Cc1ccc(Cl)c(Cl)c1	u	-91.7	u	u	u
O=C(COC(=O)C1=Cc2ccccc2OC1)NC1CCCC1	n	n	n	n	n[9.24 µM]
CSc1ncccc1C(=O)OCC(=O)NCCc1ccccc1	n	n	n	n	n
CC(C)C1C(=O)N(Cc2cn(CCC3OCCCO3)nn2)CCS(=O)(=O)N1Cc1ccc(-c2cccc(CO)c2)cc1 (stereo unspecified)	n	n	n	u	n
Cc1ccc(-c2csc3ncnc(-n4cnc5ccccc54)c23)cc1	u	u	16.4µM	18.4µM	20.6µM
c1ccc2nc(N3CCCC3)c(N3CCCC3)nc2c1	n	n	n	u	n
CCCC1NC(=O)c2cccnc2-n2c1nc1cc(C)cc(C)c1c2=O (stereo unspecified)	u	n	n	u	n
COc1cccc(/C(O)=C/c2nc3ccc(C(=O)NCCc4ccc(Cl)cc4)cc3[nH]c2=O)c1	6.51µM	n	18.4µM	6.51µM	u
Cc1ccc(NC(=S)N/N=C/c2ccc([N+](=O)[O-])s2)cc1	u	-73	u	u	u
OC1c2c(F)cccc2N=C2CCCCCN21 (stereo unspecified)	u	n	n	u	n
CN1C(=O)/C(=C/c2ccccc2F)Sc2ccc(C(=O)N3CCCC3)cc21	u	-75	u	u	u
Cc1ccc(N(C)C(=O)N2CCN(S(=O)(=O)c3ccc4ccccc4c3)CC2)cc1	n	n	n	n	n
COC(=O)c1ccc(/C=C2/SC(=S)N(CCCC(=O)Nc3ccccn3)C2=O)cc1	21µM	n	n	21µM	u
CCCc1nc(SCC(=O)Nc2nnc(SCC)s2)c2c(=O)n(C)c(=O)n(C)c2n1	4.1µM	n	n	2.9µM	n
COc1ccc(S(=O)(=O)NCc2ccccn2)cc1C	n	n	n	n	n
CC(C)NC(=O)C1(C)CCN1C/C=C/c1ccccc1 (stereo unspecified)	u	n	n	u	n
O=C(Cc1c(F)cccc1Cl)Nc1cccc(S(=O)(=O)NC2=NCCCCC2)c1	n	n	n	n	n
CC(C)CC1NC(=O)c2cccnc2-n2c1nc1ccccc1c2=O (stereo unspecified)	n	n	n	n	n
CC(=O)N=c1sccn1CC(=O)c1ccc([N+](=O)[O-])cc1	n	n	n	n	n
CC1CCN(S(=O)(=O)c2ccc3c(c2)c(=O)c(C(=O)NCc2ccc(Cl)cc2)cn3C)CC1	n	x	x	4.6µM	x
CCN(C(=O)CN1C(=O)NC2(CCc3ccccc32)C1=O)C1CCCCC1 (stereo unspecified)	n	n	n	n	n
Cc1ccc(CN2C(=O)C(Cc3ccccc3)Nc3ncnc(N4CCN(c5ccccc5)CC4)c32)cc1 (stereo unspecified)	u	n	n	u	n
OC(c1cccc(OCc2ccccc2)c1)c1nnc(-c2ccccc2)o1 (stereo unspecified)	18µM	u	n	18µM	u
O=[N+]([O-])c1ccc(NC(c2ccccc2)c2ccc3cccnc3c2O)cc1 (stereo unspecified)	3.26µM	n	u	4.61µM	u
COc1ccccc1-c1ccc2ncnc(NCc3cnc(C)cn3)c2c1	u	x	x	18µM	x
